# According to the supplement of paper PMC12067093, “Discovery and optimisation of a covalent ligand for TRIM25 and its application to targeted protein ubiquitination” (Chemical Science, 2025):
# Targets with the largest changes are over-represented here; the source holds about 21,000 in all.
# Compound: Cc1cc(ccc1-c1ccccc1)C(=O)N1CCCN(CC1)C(=O)CCl [compound 10]
# Assay: probe-labelled cysteine peptide fold change vs DMSO (competition) (log2 fold change); higher = less target engagement (more negative = stronger competition)
# Conditions: THP-1, incubation time: 4 h
# 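Also: competitive profiling in live THP-1 cells: cysteine peptides tagged with an iodoacetamide desthiobiotin (IA-DTB) probe, intensity after compound treatment relative to DMSO-treated cells.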
# Sequence of UniProt Q9UBE0 (Q9UBE0 whole entry, looked up): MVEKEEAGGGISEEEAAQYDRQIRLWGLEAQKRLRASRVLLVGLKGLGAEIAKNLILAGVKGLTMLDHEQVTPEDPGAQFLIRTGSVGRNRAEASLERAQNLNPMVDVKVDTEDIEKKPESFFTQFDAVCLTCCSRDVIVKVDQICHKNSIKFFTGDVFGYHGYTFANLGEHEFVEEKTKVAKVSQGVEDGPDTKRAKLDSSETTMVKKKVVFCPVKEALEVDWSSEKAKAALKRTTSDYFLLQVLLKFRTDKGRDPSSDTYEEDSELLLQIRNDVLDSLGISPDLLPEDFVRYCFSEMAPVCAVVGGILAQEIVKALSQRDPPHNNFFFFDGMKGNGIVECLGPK
# Sequence of UniProt Q8IY92 (Q8IY92 whole entry, looked up): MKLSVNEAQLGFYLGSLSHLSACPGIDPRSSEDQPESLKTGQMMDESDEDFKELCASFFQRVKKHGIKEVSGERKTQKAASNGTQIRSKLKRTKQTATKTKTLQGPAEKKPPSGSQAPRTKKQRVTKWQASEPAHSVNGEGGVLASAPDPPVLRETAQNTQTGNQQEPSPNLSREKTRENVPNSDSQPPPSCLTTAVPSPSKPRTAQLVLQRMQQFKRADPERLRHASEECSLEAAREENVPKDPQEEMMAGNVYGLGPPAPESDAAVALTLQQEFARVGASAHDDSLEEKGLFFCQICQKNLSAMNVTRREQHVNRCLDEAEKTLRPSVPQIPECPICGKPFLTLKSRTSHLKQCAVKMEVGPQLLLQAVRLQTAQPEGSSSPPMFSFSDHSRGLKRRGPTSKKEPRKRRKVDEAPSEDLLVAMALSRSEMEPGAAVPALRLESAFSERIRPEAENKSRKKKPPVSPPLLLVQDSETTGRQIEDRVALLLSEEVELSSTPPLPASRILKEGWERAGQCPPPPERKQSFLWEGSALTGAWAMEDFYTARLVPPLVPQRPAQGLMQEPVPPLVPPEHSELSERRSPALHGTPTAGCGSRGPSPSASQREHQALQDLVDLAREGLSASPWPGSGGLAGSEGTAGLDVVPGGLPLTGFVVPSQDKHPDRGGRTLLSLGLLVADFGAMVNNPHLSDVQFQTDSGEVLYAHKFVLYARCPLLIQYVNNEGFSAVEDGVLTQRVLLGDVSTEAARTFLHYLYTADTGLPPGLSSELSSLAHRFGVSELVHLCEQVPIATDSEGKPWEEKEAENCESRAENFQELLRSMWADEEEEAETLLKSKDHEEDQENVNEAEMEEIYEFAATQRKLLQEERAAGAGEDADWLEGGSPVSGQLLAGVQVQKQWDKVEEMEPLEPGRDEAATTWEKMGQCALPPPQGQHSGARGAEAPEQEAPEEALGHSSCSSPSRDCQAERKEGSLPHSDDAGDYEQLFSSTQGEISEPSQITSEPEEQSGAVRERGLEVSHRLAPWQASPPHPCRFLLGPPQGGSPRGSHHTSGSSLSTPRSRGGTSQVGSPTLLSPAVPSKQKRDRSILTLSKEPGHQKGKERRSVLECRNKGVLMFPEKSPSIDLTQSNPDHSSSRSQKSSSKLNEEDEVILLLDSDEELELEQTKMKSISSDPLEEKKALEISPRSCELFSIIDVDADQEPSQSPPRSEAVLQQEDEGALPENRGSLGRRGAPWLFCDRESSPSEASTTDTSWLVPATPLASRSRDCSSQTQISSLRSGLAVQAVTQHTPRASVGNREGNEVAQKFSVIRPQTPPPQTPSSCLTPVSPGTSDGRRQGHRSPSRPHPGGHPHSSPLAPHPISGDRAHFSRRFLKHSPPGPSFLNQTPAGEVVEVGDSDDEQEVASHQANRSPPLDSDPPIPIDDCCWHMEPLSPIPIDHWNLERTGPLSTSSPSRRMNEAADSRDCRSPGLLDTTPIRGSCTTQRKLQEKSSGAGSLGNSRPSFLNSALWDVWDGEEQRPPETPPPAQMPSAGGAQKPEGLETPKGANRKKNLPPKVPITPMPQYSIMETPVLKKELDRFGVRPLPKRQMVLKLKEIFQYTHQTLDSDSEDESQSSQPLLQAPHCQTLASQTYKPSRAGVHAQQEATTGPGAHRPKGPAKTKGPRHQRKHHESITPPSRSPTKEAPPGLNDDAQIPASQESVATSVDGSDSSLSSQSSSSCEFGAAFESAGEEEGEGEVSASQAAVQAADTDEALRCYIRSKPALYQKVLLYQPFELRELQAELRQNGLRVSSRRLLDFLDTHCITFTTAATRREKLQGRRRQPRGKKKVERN
# Sequence of UniProt Q96A46 (Q96A46 whole entry): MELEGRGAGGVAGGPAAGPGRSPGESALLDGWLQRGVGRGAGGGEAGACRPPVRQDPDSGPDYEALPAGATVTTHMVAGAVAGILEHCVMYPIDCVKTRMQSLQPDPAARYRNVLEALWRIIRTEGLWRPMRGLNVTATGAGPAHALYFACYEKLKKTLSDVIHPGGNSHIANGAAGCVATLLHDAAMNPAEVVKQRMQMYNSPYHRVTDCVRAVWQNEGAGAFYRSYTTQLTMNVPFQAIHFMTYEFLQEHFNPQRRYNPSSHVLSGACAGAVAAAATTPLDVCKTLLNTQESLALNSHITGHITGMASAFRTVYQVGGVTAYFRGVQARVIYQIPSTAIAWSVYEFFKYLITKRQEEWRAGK
# Sequence of UniProt P08621 (P08621 whole entry): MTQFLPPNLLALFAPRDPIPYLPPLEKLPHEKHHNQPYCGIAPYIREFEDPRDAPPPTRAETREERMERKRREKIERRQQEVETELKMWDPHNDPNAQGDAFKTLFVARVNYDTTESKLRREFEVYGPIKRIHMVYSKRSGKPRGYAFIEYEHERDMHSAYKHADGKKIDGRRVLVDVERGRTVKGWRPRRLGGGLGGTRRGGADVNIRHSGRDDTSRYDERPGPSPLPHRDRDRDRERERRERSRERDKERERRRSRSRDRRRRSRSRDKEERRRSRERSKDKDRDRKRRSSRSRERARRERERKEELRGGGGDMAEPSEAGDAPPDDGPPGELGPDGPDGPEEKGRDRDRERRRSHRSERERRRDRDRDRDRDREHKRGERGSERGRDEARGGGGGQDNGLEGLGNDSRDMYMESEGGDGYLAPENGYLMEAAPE
# Sequence of UniProt Q9ULF5 (Q9ULF5 whole entry): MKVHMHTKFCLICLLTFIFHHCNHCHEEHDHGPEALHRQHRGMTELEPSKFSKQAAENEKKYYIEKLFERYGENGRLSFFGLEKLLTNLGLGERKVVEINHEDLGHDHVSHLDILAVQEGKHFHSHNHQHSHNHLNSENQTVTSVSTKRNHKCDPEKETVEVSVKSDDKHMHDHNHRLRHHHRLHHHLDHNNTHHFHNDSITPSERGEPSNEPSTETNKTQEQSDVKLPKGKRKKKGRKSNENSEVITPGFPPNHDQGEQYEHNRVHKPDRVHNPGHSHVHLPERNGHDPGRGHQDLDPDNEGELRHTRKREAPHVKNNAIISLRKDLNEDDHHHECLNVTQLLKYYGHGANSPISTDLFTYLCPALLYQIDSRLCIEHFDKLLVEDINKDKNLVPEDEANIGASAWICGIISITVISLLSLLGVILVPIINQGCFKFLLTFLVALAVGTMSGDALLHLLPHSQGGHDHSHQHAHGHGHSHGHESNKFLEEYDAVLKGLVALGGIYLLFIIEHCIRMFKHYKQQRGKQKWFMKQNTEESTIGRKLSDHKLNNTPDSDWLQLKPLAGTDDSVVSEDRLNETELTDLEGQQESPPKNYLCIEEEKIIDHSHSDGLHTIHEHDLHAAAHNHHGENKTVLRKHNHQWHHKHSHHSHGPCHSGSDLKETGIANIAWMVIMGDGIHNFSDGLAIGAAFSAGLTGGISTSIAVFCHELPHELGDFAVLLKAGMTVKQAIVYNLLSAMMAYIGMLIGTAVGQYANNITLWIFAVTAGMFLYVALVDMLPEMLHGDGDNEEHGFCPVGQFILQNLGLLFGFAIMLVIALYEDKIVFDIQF
# Sequence of UniProt Q9H3S1 (Q9H3S1 whole entry, looked up): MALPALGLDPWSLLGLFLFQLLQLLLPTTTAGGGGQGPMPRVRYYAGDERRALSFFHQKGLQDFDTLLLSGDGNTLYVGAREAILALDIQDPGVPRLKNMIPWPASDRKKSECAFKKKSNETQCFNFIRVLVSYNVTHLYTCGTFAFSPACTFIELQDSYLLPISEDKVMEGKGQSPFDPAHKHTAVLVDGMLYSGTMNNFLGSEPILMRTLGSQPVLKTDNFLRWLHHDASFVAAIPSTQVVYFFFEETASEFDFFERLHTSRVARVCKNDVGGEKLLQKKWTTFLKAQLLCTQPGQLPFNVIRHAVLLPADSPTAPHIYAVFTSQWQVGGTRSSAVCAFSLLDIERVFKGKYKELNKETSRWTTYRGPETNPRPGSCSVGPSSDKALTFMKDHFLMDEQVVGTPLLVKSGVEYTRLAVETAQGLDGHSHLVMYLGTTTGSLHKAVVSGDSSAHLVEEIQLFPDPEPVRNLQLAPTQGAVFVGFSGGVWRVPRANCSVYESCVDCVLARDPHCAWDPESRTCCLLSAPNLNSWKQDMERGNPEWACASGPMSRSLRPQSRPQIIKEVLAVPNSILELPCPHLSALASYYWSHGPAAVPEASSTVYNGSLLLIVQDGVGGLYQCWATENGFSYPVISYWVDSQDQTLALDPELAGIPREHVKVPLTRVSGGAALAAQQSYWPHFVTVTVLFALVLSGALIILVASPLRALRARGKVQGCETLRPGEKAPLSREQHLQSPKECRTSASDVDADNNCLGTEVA
Target,probe-labelled cysteine peptide fold change (10 µM),probe-labelled cysteine peptide fold change (50 µM)
SLC39A10_Q9ULF5_598_NYLCIEEEK (UniProt Q9ULF5),-0.213,-0.202
SLC25A28_Q96A46_49_GAGGGEAGACRPPVR (UniProt Q96A46),-0.368,-0.406
SETD2_Q9BYW2_836_ISSNSFMNVHLESKPVICDSR (UniProt Q9BYW2),0.115,0.0162
SNRNP70_P08621_39_HHNQPYCGIAPYIR (UniProt P08621),-0.0761,-0.168
SEMA4A_Q9H3S1_547_GNPEWACASGPMSR (UniProt Q9H3S1),-0.0882,-0.865
RPS6_P62753_12_KLNISFPATGCQK (UniProt P62753),0.00268,1.18
SAE1_Q9UBE0_134_VDTEDIEKKPESFFTQFDAVCLTCCSR (UniProt Q9UBE0),-0.00481,-1.27
RPL11_P62913_150_TGCIGAK (UniProt P62913),-0.0968,-0.152
SLC25A5_P05141_257_KGTDIMYTGTLDCWR (UniProt P05141),-0.111,-0.203
SLC25A5_P05141_257_GTDIMYTGTLDCWRK (UniProt P05141),-0.0476,-0.127
SLX4_Q8IY92_318_CLDEAEK (UniProt Q8IY92),-0.0818,0.0245
